Screening results deposited in PubChem by National Center for Advancing Translational Sciences (NCATS).
KB-V1 cytotox: KB-V1 MDR subline cytotoxicity. KB-V1 MDR cells viability, CellTiter-Glo, 72 h. Potency, µM (doses to about 46.1 µM), actives largely listed as cytotoxic. 3.4% of 400,000 active. AID 1347076; note: % is set by controls: 0 for no effect and ±100 for the full control effect; nearly all actives have a fitted effect of over 60% in size
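Readout: CellTiter-Glo luminescence, 10 min after addition. Cells: KB-V1 MDR subline, 72 h at 37 degrees C with compound. Analysis: corrected, normalized data fitted to concentration-effect curves.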
SW480 rerep: inducers of DNA re-replication in SW480 colon cancer cells; SW480 DNA re-replication, Hoechst DNA content imaging, 48 h; Potency, µM (titrated, usually from 46.1 µM), inactives show at the top dose re-replication activation, most hits filed as activators; 1.8% of 340,000 active; note: % of control where 0% means no effect; nearly all actives have a fitted effect of over 55% in size
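250 cells/well; 23 nL cpd via pin tool; 48 hr, 37 C, 5% CO2; Hoechst 40 min; imager read of total nuclear intensity, ex 405/em 500-530 nm.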
ELG1 DNA repair: blocks ELG1-dependent DNA repair in HEK293T cells. HEK293T ELG1-luciferase reporter, luminescence, 16 h; DNA damage induced by 5-fluorouridine. Potency, µM (doses to about 46.1 µM), for inactives: at the top dose activity change, negative = inhibition, usual class: inhibitors. 2.3% of 330,000 active. AID 504467; note: % is set by controls: 0 for no effect and ±100 for the full control effect; nearly all actives have a fitted effect of over 55% in size
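Step one: seed 2,000 cells per well. Step two: pin-transfer compound or DMSO alongside 5-fluorouridine. Step three: incubate 16 hr, 37 °C, 5% CO2. Step four: add ONE-Glo, wait 30 min, read luminescence.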
MCF10A rerep: DNA re-replication induction in MCF 10a cells | MCF 10A DNA re-replication, Hoechst nuclear intensity, 48 h | Potency, µM (titrated, usually from 46.1 µM), without a hit: at the highest dose activity, positive = re-replication, usual class: activators | 2.9% of 350,000 active; note: % of control where 0% means no effect; nearly all actives have a fitted effect of over 50% in size
KB-3-1 tox: kills parental KB-3-1 adenocarcinoma cells; Potency, µM (top dose mostly 46.1 µM), most hits filed as cytotoxic; KB-3-1 viability, CellTiter-Glo ATP luminescence, 72 h; 1.4% of 400,000 active; note: % is set by controls: 0 for no effect and ±100 for the full control effect; nearly all actives have a fitted effect of over 60% in size
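Parental KB-3-1 adenocarcinoma cells in phenol-red-free DMEM with 10% FBS were pin-treated with compounds at several concentrations, incubated 72 h at 37 °C, and viability read by CellTiter-Glo luminescence; concentration-effect curves were fitted after normalization.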
* hit, by the source's call; i = inactive; ? = inconclusive; . = no result shown; ! = a repeat was not active. An excerpt weighted towards active compounds, which were near 8.2% of everything screened. Calls come from the whole dose curve; as a rule, active = well fitted curve in the direction sought with a large enough effect; inconclusive = small, poorly fitted or top-dose-only effect, or another doubt; inactive = no such curve, though single readings can be large; an effect the other way counts as inactive or inconclusive. Potency is the fitted concentration of half-maximal effect.

SMILES	KB-V1 cytotox	SW480 rerep	ELG1 DNA repair	MCF10A rerep	KB-3-1 tox
N#CC1=C(N)C(C#N)(C#N)C(c2cccnc2)C2CCCC=C12 (stereo not drawn)	.	.	7.3µM*	.	.
Cc1cc(C)cc(OCC(=O)Nc2ccncc2)c1	i	2%	16µM*	5%	?
Cc1cc(Cl)ccc1NC(=O)Cn1nnc2sc(-c3ccccc3)cc2c1=O	i	.	.	.	i
C[C@H](CO)N1C[C@H](C)[C@@H](CN(C)C(=O)Nc2ccc(C(F)(F)F)cc2)Oc2c(NC(=O)NC3CCCCC3)cccc2C1=O	i	-46%	?	3.3µM*	?
CCOC(=O)c1ccccc1OC(=O)NNc1ccccc1	i	-7%	.	4%	12µM*
CCCNC(=O)c1cc(Cl)c(NC(=O)C2=CSCCO2)cc1OC	i	4%	?	2%	?
CN(C)c1ccc(/C=C/c2nc3ccccc3c(=O)[nH]2)cc1	i	16%	?	2%	i
CC(C)c1cccc(NC(=O)COC(=O)c2ccccc2OCc2cccc(Br)c2)c1	i	.	.	.	?
COc1cc2c(NC3CCN(C)CC3)nc(N3CCCN(C)CC3)nc2cc1OCCOCCN(C)C	?	.	.	.	i
CC1CCC(NC(=O)C2COc3ccccc3O2)CC1 (stereo not drawn)	i	-6%	?	-2%	i
CCCN(CCC)S(=O)(=O)c1ccc(C(=O)Nc2nnc(CSC)o2)cc1	7.3µM*	21%	?	?	6.5µM*
O=C(N/N=C/c1ccccn1)c1ccc(Br)cc1	18µM*	?	?	?	i
CCCCCc1c(O)c2ccccc2[nH]c1=O	16µM*	-10%	6%	-4%	i
COC(=O)c1cccc(Nc2nc3ccccc3nc2C)c1	i	1%	?	?	i
C[C@H]1COc2cccc(N(C)CCO)c2S(=O)(=O)N1	i	.	.	.	i
O=S(=O)(c1ccc(Br)cc1)N1CCCN(Cc2cccc(F)c2)CC1	i	21µM*!	-11%	?	i
COc1ccc(/C=C/C(=O)c2nc3ccccc3n2CC(=O)c2ccc(OC)cc2)cc1	23µM*	16%	-9%	2%	i
COc1ccc2c(C)nc(Nc3nc(-c4ccccc4)cc(=O)[nH]3)nc2c1	?	3.7µM*	4.1µM*	4.6µM*	4.6µM*
CCc1ccc(Nc2n[n+](-c3ccccc3)c(-c3ccc(N(CC)CC)cc3)s2)cc1	i	4%	-3%	?	i
COc1ccccc1/C=C/C=N\N1CCN(Cc2ccccc2Cl)CC1	16µM*	5%	-10%	?	i
COc1ccc(NC(=O)c2sc3nc(N4CCOCC4)c4c(c3c2N)CCCC4)cc1	i	.	.	.	i
COc1cc2c(c(OC)c1OC)-c1ccc(OC)c(=O)cc1C(NC(=O)c1ccccc1)CC2 (stereo not drawn)	?	0.021µM*	.	?	0.0092µM*
O=C(Nc1ccc(Cc2ccncc2)cc1)c1ccc([N+](=O)[O-])o1	i	5.2µM*	-13%	3.7µM*	?
CN(/N=C/c1ccc([N+](=O)[O-])o1)c1ccccc1	i	-5%	?	0%	i
Cc1cc(C(=O)CCl)c(C)n1CCc1ccc(Cl)cc1	?	5.2µM*	?	16µM*	?
Cc1nnn(C23CC4CC(CC(CC(=O)Nc5ccc(C)c(Cl)c5)(C4)C2)C3)n1	7.3µM*	-1%	?	15%	i
COC(=O)c1c(NC(=O)c2ccccc2)sc(C(N)=O)c1C	i	4%	-8%	3%	?
